Measured values published in PubChem BioAssay (NCI).
This is part of a sample that, as a whole, favours compounds with a hit. Of some 83,000 tested, about 20% had one in any assay.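 Results are percent growth after 48 hours of single-concentration exposure. 100 means growth as in untreated cells, lower positive values show inhibition; negative values down to -100 show cell death.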

Assays:
Test in all cases: NCI-60 one-dose screen, 48 h (100 = growth as untreated, 0 = no growth, -100 = all killed); active = growth percent below 10; inactive = the rest
HCT-15 colon = settings: 10 µM
HT29 colon = settings: 10 µM
SNB-75 CNS = settings: 10 µM
SNB-19 CNS = settings: 10 µM
U251 CNS = settings: 10 µM
PC-3 prostate = settings: 10 µM
SK-MEL-5 melanoma = settings: 10 µM
UACC-62 melanoma = settings: 10 µM unless noted
LOX IMVI melanoma = settings: 10 µM
SK-MEL-28 melanoma = settings: 10 µM
SK-MEL-2 melanoma = settings: 10 µM
EKVX NSCLC = settings: 10 µM
SN12C renal = settings: 10 µM
TK-10 renal = settings: 10 µM unless noted
ACHN renal = settings: 10 µM
CAKI-1 renal = settings: 10 µM
A498 renal = settings: 10 µM
CCRF-CEM leukemia = settings: 10 µM
MOLT-4 leukemia = settings: 10 µM
UO-31 renal = settings: 10 µM

Measured: growth

OCC1OC(OC2C(O)C(CO)OC2(CO)OC2OC(CO)C(O)C(O)C2O)C(O)C(O)C1O (configuration not stated)
inactive: HCT-15 colon 107% | HT29 colon 102% | SNB-75 CNS 86.1% | SNB-19 CNS 102% | U251 CNS 109% | PC-3 prostate 98.5% | SK-MEL-5 melanoma 109% | UACC-62 melanoma 107% | LOX IMVI melanoma 93.1% | SK-MEL-28 melanoma 106% | SK-MEL-2 melanoma 106% | EKVX NSCLC 103% | SN12C renal 103% | TK-10 renal 106% | ACHN renal 113% | CAKI-1 renal 115% | A498 renal 94.6% | CCRF-CEM leukemia 88.6% | MOLT-4 leukemia 126%

C[N+](C)=c1ccc2nc3c(cc(Nc4ccccc4)c4ccccc43)oc-2c1
inactive: HCT-15 colon 56.7% | HT29 colon 52.2% | SNB-75 CNS 86.7% | SNB-19 CNS 57.2% | U251 CNS 23.4% | PC-3 prostate 47.3% | SK-MEL-5 melanoma 46.3% | UACC-62 melanoma 44.8% | LOX IMVI melanoma 30.4% | SK-MEL-28 melanoma 23.5% | SK-MEL-2 melanoma 10.9% | EKVX NSCLC 90.2% | SN12C renal 79.9% | UO-31 renal 59.1% | TK-10 renal 106% | ACHN renal 82.1% | A498 renal 51% | CCRF-CEM leukemia 57.8% | MOLT-4 leukemia 38%

NC(=S)N/N=C/c1ccc(N)cc1
inactive: HCT-15 colon 102% | HT29 colon 107% | SNB-75 CNS 96.1% | SNB-19 CNS 104% | U251 CNS 96.6% | PC-3 prostate 82.2% | SK-MEL-5 melanoma 99.8% | UACC-62 melanoma 95.8% | LOX IMVI melanoma 91.5% | SK-MEL-28 melanoma 112% | SK-MEL-2 melanoma 104% | EKVX NSCLC 101% | SN12C renal 108% | UO-31 renal 91.6% | ACHN renal 108% | CAKI-1 renal 101% | A498 renal 91.2% | CCRF-CEM leukemia 87.2% | MOLT-4 leukemia 77.7%

OCCN1CCOCC1
inactive: HCT-15 colon 96.3% | HT29 colon 110% | SNB-75 CNS 90.4% | SNB-19 CNS 102% | U251 CNS 108% | PC-3 prostate 109% | SK-MEL-5 melanoma 103% | UACC-62 melanoma 103% | LOX IMVI melanoma 105% | SK-MEL-28 melanoma 105% | SK-MEL-2 melanoma 107% | EKVX NSCLC 116% | SN12C renal 97.5% | TK-10 renal 106% | ACHN renal 101% | CAKI-1 renal 132% | A498 renal 106% | CCRF-CEM leukemia 108% | MOLT-4 leukemia 104%

OCC(O)C(O)C(O)C(O)/C=N/O (configuration not stated)
inactive: HCT-15 colon 105% | HT29 colon 103% | SNB-75 CNS 96.1% | SNB-19 CNS 98.3% | U251 CNS 91% | PC-3 prostate 73.2% | SK-MEL-5 melanoma 101% | UACC-62 melanoma 93.3% | LOX IMVI melanoma 98.3% | SK-MEL-28 melanoma 114% | SK-MEL-2 melanoma 107% | EKVX NSCLC 105% | SN12C renal 106% | UO-31 renal 98.4% | ACHN renal 112% | CAKI-1 renal 104% | A498 renal 102% | CCRF-CEM leukemia 81.6% | MOLT-4 leukemia 82.7%

CC(=O)/C(Cc1ccccc1)=N/O
inactive: HCT-15 colon 99.7% | HT29 colon 92.9% | SNB-75 CNS 89.2% | SNB-19 CNS 98.9% | U251 CNS 94.9% | PC-3 prostate 84.9% | SK-MEL-5 melanoma 106% | UACC-62 melanoma 98.1% | LOX IMVI melanoma 94.2% | SK-MEL-28 melanoma 110% | SK-MEL-2 melanoma 99.7% | EKVX NSCLC 92.4% | SN12C renal 105% | UO-31 renal 96.2% | ACHN renal 98.6% | CAKI-1 renal 100% | A498 renal 75.6% | CCRF-CEM leukemia 99% | MOLT-4 leukemia 85%

CCCCOC(=O)c1ccc(C(C)C)cc1
inactive: HCT-15 colon 101% | HT29 colon 94.9% | SNB-75 CNS 84.3% | SNB-19 CNS 105% | U251 CNS 93.8% | PC-3 prostate 84.7% | SK-MEL-5 melanoma 106% | UACC-62 melanoma 103% | LOX IMVI melanoma 96.7% | SK-MEL-28 melanoma 111% | SK-MEL-2 melanoma 99.7% | EKVX NSCLC 91.7% | SN12C renal 102% | UO-31 renal 91.7% | ACHN renal 104% | CAKI-1 renal 96.7% | A498 renal 87% | CCRF-CEM leukemia 112% | MOLT-4 leukemia 83.3%

COCCOC(=O)c1ccc(C(C)C)cc1
inactive: HCT-15 colon 99.5% | HT29 colon 91.9% | SNB-75 CNS 86.9% | SNB-19 CNS 106% | U251 CNS 98.8% | PC-3 prostate 82.9% | SK-MEL-5 melanoma 103% | UACC-62 melanoma 99.4% | LOX IMVI melanoma 95.7% | SK-MEL-28 melanoma 110% | SK-MEL-2 melanoma 96.9% | EKVX NSCLC 100% | SN12C renal 103% | UO-31 renal 94.5% | ACHN renal 107% | CAKI-1 renal 99.4% | A498 renal 92.8% | CCRF-CEM leukemia 90.6% | MOLT-4 leukemia 88.2%
